Measurements taken from PubChem BioAssay AID1240 (Sanford-Burnham Center for Chemical Genomics, 2008).
Hit rate of the full screen: of about 50,000 compounds, about 800 (1.6%) showed an effect of 50% or more. What follows is part of a selection rich in strong results, with near analogues and random picks from the rest.

Target: Bcl-2-like protein 10 (Homo sapiens) (UniProt Q9HD36)
Experiment: TR3 peptide-Bcl-B binding displacers, biochemical primary FP assay, phenotype converters (AID 1240);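 further: 0% = Bcl-B with tracer peptide and DMSO and 100% = tracer peptide lacking Bcl-B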
Conditions: GST-Bcl-B / FITC-TR3 peptide fluorescence polarization; stronger effect = higher value; compound at 3.75 mg/L

Sequence of Bcl-2-like protein 10 (Homo sapiens) (Q9HD36 whole entry, looked up): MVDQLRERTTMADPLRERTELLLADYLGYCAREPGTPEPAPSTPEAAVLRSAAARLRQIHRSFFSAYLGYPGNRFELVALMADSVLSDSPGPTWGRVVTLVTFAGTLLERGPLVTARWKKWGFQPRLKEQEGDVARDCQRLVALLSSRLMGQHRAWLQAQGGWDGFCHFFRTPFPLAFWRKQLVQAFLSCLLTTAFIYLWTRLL

SMILES	displacement [%]
O=C(Nc1ccc(-c2nc3ccccc3s2)c(O)c1)c1ccc2c(c1)OCCO2	-3.8
Cc1nc2sc(C(=O)c3ccc(Br)cc3)c(N)c2c(C)c1C	132
COc1cccc(C2C(C(=O)Nc3ccccc3)=C(C)N=c3s/c(=C\c4ccc(N(C)C)cc4)c(=O)n32)c1 (stereo not drawn)	73.6
CC(=O)NCCc1c(C)n(Cc2ccccc2)c2ccccc12	20.2
CCc1ccccc1OCCCNC(C)(C)C	1.5
O=C(NC12CC3CC(CC(C3)C1)C2)c1ccc(Cl)c(Cl)c1	6.9
O=C(CN1C(=O)CCC1=O)NCCc1ccccc1	-5.5
Cc1cccc(OCCOc2ccccc2/C=C2/SC(=S)N(C)C2=O)c1	-0.4
Cc1cc(/C=C2\NC(=O)NC2=O)c(C)n1-c1ccc(N(C)C)cc1	3.4
O=C(Oc1ccc(Br)cc1C(=S)N1CCOCC1)c1ccc([N+](=O)[O-])cc1	7.3
O=C1C(Cl)=C(Nc2ccccc2)C(=O)N1c1ccc(Br)cc1	6.4
Cc1oc2ccc(OCc3ccccc3Cl)cc2c1C(=O)O	5.8
CCOC(=O)C1CCN(S(=O)(=O)c2ccc(F)cc2)CC1	-8
O=C(/C=C/c1ccc(-c2ccccc2[N+](=O)[O-])o1)c1cc2ccccc2o1	44.1
COc1ccc(N=Cc2c(O)n(-c3ccccc3OC)c(=O)[nH]c2=O)cc1	9.4
Cc1ccc(C(=O)c2cccc(NC(=O)CC(C)C)c2)cc1C	12.1
Fc1ccc(/C=N/Nc2nnc(-c3ccccc3)c(-c3ccccc3)n2)cc1	5.2
N#Cc1c(NCc2ccccc2)ccnc1SCc1ccccc1	-4.8
Cc1[nH]c2ccccc2c1/C=C(/C#N)C(=O)Nc1cccc(Br)c1	-17.5
CCOc1ccc(C(=O)Nc2cccc(-c3nc4cc(C)ccc4o3)c2C)cc1	17.4
O=C(NCc1cccs1)c1cc2n(n1)C(C(F)(F)F)CC(c1cccs1)N2 (stereo not drawn)	0
CC(=O)Nc1ccc(/C=C(/C#N)C(=O)NCc2ccco2)cc1	9.4
CN1C(=O)/C(=C\c2ccccc2OCCOc2ccc(Br)cc2)SC1=S	2.3
Cc1nnc(C)n1/N=C/c1ccc(O)c(O)c1	15.9
CC(C)(C)NC(=O)c1cc2nc(-c3ccccc3)cc(C(F)(F)F)n2n1	13
COc1cc([N+](=O)[O-])ccc1-c1ccc(/C=C2/C(=N)N3N=C(C(C)C)SC3=NC2=O)o1	77

SMILES	displacement [%]
Cc1ccc(OCC(=O)NCc2ccco2)c(C)c1	-2.9
CCOc1cc(C=C2C(=O)NC(=O)NC2=O)ccc1OCc1ccccc1	33.7
Cc1cc(NC(=O)CCN2C(=O)/C(=C\c3cccs3)SC2=S)no1	90.4
CCc1cc2c(=O)c(-c3nc4ccccc4s3)coc2c(CN2CCOCC2)c1O	1
CCC(=O)Nc1nc(C)c(-c2csc(Nc3cccc(C(=O)O)c3)n2)s1	34.5
Cc1ccccc1OCCOc1cccc(/C=C2/SC(=S)N(C)C2=O)c1	1.2
Cc1cc(/C=C2/SC(=S)NC2=O)c(C)n1-c1ccc(F)cc1	-6.4
COC(=O)c1ccc(-n2c(C)cc(/C=C3\SC(NC(C)=O)=NC3=O)c2C)cc1	114
O=C(Cn1cc(/C=C2\NC(=O)NC2=O)c2ccccc21)Nc1ccccc1	7.5
CCOC(=O)C12CC3CC(CC(C3)C1)C2	-12.2
COc1ccc(-c2csc(/C(C#N)=C/c3sccc3C)n2)cc1OC	181
O=C(Nc1ccc(-c2nc3ncccc3o2)cc1)c1cccc(OCc2ccccc2)c1	110
CN1C(=O)NC(=O)/C(=C/c2ccc(-c3cccc(Cl)c3)o2)C1=O	81.5
CCC(=O)Nc1cccc2c1C(=O)c1ccccc1C2=O	11.2
CCc1ccc(/C=C2/C(=O)NC(=O)N2C(C)=O)cc1	13.8
COc1ccc(/C=C2/C=C(c3ccccc3)OC2=O)cc1	-15.2
O=c1c(-c2cccs2)[n+]([O-])c2ccccc2n1O	69.4
O=C1C(Cl)=C(N2CCOCC2)C(=O)C(Cl)=C1/C=C/N1CCOCC1	24.3
COc1cc(/C=C2/C(=O)NC(=O)N(c3ccccc3C)C2=O)ccc1OCCOc1ccccc1	69.3
O=C(Nc1cccc2nsnc12)c1ccc(Br)o1	69.6
Cc1cc(=O)oc2cc(OCC(=O)OC(C)C)ccc12	1.9
CC(=O)NC1=NC(=O)/C(=C\c2ccc(C)o2)S1	96
COc1cccc(C(=O)Nc2ccc(-c3nc4ccccc4o3)c(O)c2)c1	-23.2
CN(C)c1ccc(NS(=O)(=O)c2ccc(N3C(=O)CCC3=O)cc2)cc1	19.2
C=CCN1C(=O)/C(=C\c2cc(Br)ccc2OCCOc2cccc(OC)c2)SC1=S	-43.6
COc1ccc(/C=C(\C#N)c2nc(-c3ccc(C)cc3)cs2)cc1	4.5

SMILES	displacement [%]
O=C(N/N=C/c1cccs1)c1sc2cc(Cl)ccc2c1Cl	7.2
CCOC(=O)C(=CNCCC(=O)O)C(=O)OCC	14.6
Cc1cc(C)cc(N2C(=O)NC(=O)/C(=C\c3ccccc3C)C2=O)c1	6.3
CC(=O)Oc1ccccc1/C=C1\C=C(c2ccc(Br)cc2)OC1=O	12
CCOc1cc(/C=C2/C=C(c3ccc(OC)cc3)OC2=O)cc(I)c1OC	-6
CC(C)(C)c1ccc(OCC(O)CS(=O)(=O)Cc2ccc(Cl)cc2)cc1 (stereo not drawn)	8.5
O=C(/C=C/c1cccc(C(F)(F)F)c1)Nc1cccc([N+](=O)[O-])c1	20.4
COc1ccccc1CC(=O)Nc1cc(C)ccn1	12.9
O=C1N=C(N=Nc2c(O)[nH]c3ccccc23)S/C1=C/c1ccc(Br)cc1	8.9
COc1ccc(N(Cc2ccc(C(=O)NC3CCCC3)cc2)S(=O)(=O)c2ccccc2)cc1	-14.5
CCSc1nnc2n(-c3ccc(OC)cc3)c(=O)c3c4c(sc3n12)CCCC4	119
COc1cccc(-c2csc(-c3cc4cccc(OC)c4oc3=O)n2)c1	-23.1
CSc1ccc(/C=C(/C#N)C(=O)Nc2cccc(Br)c2)cc1	80.3
O=c1c2c3c(sc2[nH]c(=S)n1-c1ccccc1)CCC3	-2.5
Cc1ccc(-c2nc3ccccc3o2)cc1NC(=O)c1ccc2c(c1)OCCO2	45.1
CN(C)CCNC(=O)/C(=N\O)c1ccccn1	15.9
Cc1no[n+]([O-])c1COc1ccc(/C=C2\SC(=S)NC2=O)cc1	-27.5
O=C(NC(=S)Nc1ccc2oc(-c3ccccc3)nc2c1)c1ccccc1	-10.6
COc1ccccc1/C=C1/SC(=Nc2ccc(F)cc2)NC1=O	161
O=C(/C=C/c1ccc(F)cc1)NC(=S)NCc1ccco1	18.2
Cc1ccccc1NC(=O)c1c(NC(=O)c2ccccc2Br)sc2c1CCCCC2	76.6
Cc1onc(-c2c(Cl)cccc2Cl)c1C(=O)Nc1ccc(N(C)C)cc1	12.1
CC1(C)CC(=O)C2=C(C1)Nc1ccccc1NC2c1cccc(Br)c1 (stereo not drawn)	2.4
COc1ccc(/C(N)=N/OC(=O)c2ccc(Cl)cc2)cc1	83.7
O=[N+]([O-])c1ccc(N2CCN(S(=O)(=O)c3ccccc3)CC2)cc1NCCc1ccccc1	7.8
Cn1c(=O)c(N)c2c3c(c(Br)ccc31)C(=O)c1ccccc1-2	159
